The text below walks through data of PubChem BioAssay AID2314 (National Center for Advancing Translational Sciences (NCATS), 2010).

Structures are written as SMILES. About 37,000 (12%) of roughly 300,000 compounds were called active. What follows is part of a selection rich in actives, with near analogues and random picks from the rest. Unmarked numbers belong to inactive results. Rule as the data show it: active = max response mostly above about 13% (no sharp cut-off); inactive = mostly below about 14%.

The nature of this test: Cycloheximide Counterscreen for Small Molecule Inhibitors of Shiga Toxin. Also: read at 38.3 µM for the half of the compounds with a filed dose; 0% is about no effect. The conditions noted are these: cell reporter, cycloheximide protein synthesis inhibition counterscreen; stronger effect = higher value. A general note: A counterscreen serves to expose hits that act by an unwanted route or on another target.
Regarding `CC1CC(C)CN(S(=O)(=O)c2cccc3nonc23)C1` (stereo not given), the max response was -1.35%.
The result for `Cc1cccc(-c2noc(-c3ccc(F)cc3)n2)c1` reads 70.7% (active).
In the case of `COC(=O)c1c(NC(=O)CN2C(=O)NC(CCc3ccccc3)C2=O)sc2c1CCCCC2` (stereo not given) it was -2.51%; in that of `CCCNC(=O)Nc1ccccc1C(=O)Nc1ccc(OC)cc1`, 2.17%.
In the case of `O=C(c1ccccc1)c1ccc(C(=O)N2CCN(c3ccccc3)CC2)cc1` it was 11.3%; in that of `Cc1nonc1NC(=O)c1oc2ccccc2c1C`, 35.8% (active).
`Cc1ccc(Nc2nc(N)nc(CSc3nnc(C)s3)n2)cc1`: the max response was 34.9% (active).
For `COCCCn1c(SCc2cccc(OC)c2)nc2cc(OC)c(OC)cc2c1=N`, the max response is 6.77%.
In the case of `COC(=O)c1ccc(CSc2ccc3nnc(-c4ccccc4)n3n2)o1`, the max response was 15.3%.
In the case of `C=CCOc1ccc(C(=O)Nc2ccccc2C(=O)N2CCCC2)cc1` it was -1.61%.
The result for `O=c1c2cc(Br)ccc2nc(-c2cccc(Cl)c2)n1O` reads -6.07%; that for `CCC(=O)N(CCc1ccccc1)Cc1cc2cc(C)ccc2[nH]c1=O`, -3.02%; that for `COc1cccc(NC(=O)CCc2nnc3ccc(N4CCC(C)CC4)nn23)c1`, -5.83%.
Regarding `O=C(Cc1ccc(Cl)cc1)NC(=S)Nc1ccccc1O`, the max response is 0.61%.
The result for `Cc1ccc2sc(NNC(=O)c3ccc4c(c3)OCCO4)nc2c1C` reads 5.17%.
The result for `CNc1ccc(SC#N)cc1` reads -2%.
The result for `Fc1ccc(-c2nnc(CSc3nnc(-c4ccc5c(c4)OCO5)o3)o2)cc1` reads 26% (active).
Take `NC(=O)C1CCN(C(=O)CC2C(=O)NCCN2Cc2cccc(Oc3ccccc3)c2)CC1` (stereo not given): the max response was -2.74%.
With `Cc1ccccc1C1CC(c2cccs2)=NN1S(C)(=O)=O` (stereo not given), the max response was -1.48%.
In the case of `CCN1CCN(c2sc(S(C)(=O)=O)nc2S(=O)(=O)c2ccc(Cl)cc2)CC1` it was 13.5%; in that of `COc1ccc(N(Cc2ccc(N(C)C)cc2)C(=O)c2ccc(S(C)(=O)=O)cc2)cc1`, -1.82%; in that of `O=C1NC(c2cccc(Cl)c2)Nc2ccccc21` (stereo not given), 16% (active).
The result for `Cc1ccc(C(=O)c2c(NC(=O)c3ccncc3)sc3c2CCCC3)cc1` reads -4.15%; that for `Cc1cc2ncn(CCCCOc3ccccc3)c2cc1C`, -2.02%; that for `COc1ccccc1-c1nnc(SCC(=O)N2CC(C)CC(C)C2)o1` (stereo not given), 1.31%.
The result for `CN(C)c1ccc(CNC2C3CC4CC(C3)CC2C4)cc1` (stereo not given) reads -2.32%.
For `Cc1[nH]nc(-c2ccc(OCc3cnn(-c4ccccc4)c3)cc2O)c1Oc1ccc(Cl)cc1`, the max response is 0.856%.
The result for `COc1ccc(S(=O)(=O)N(C)C)cc1NC(=O)CSc1ncccn1` reads 8.4%; that for `CC1CCC(NS(=O)(=O)c2ccc3c(c2)CC(=O)N3)CC1` (stereo not given), 8.83%.
In the case of `C=CCC1=C/C(=C\c2c(N)n3nc(CC(=O)N4CCOCC4)sc3nc2=O)C=C(OC)C1=O` it was 0.431%; in that of `O=C(NCc1ccccc1Cl)C1CCCO1` (stereo not given), -1.7%.
The result for `Cc1sc2ncn(CC(=O)NCCCC(=O)N(C)Cc3ccccc3)c(=O)c2c1C` reads 0.104%.
For the compound `Cc1nc(COc2cc3oc(=O)cc(C)c3cc2Cl)cs1`, the max response was 5.56%.
The result for `CC(=O)Nc1ccc(N2C(=O)C3C4C=CC(CC4)C3C2=O)cc1` (stereo not given) reads 3.43%; that for `CCCCN(C)CCNC(=O)C1CCCN(S(=O)(=O)c2cccc3nsnc23)C1` (stereo not given), -7.69%; that for `CC1CCCN(CC(O)COc2ccc3c(c2)OCO3)C1` (stereo not given), 4.28%.
The result for `CCOc1ccc(C2NC(=S)NC3=C2CCc2ccccc23)cc1` (stereo not given) reads 54.2% (active); that for `Cc1ccc(/C=C(\C#N)C(=O)Nc2cccc3ncccc23)o1`, -2.46%.
The result for `CN(C)CCNc1ccc(-c2n[nH]c(=O)c3ccccc23)cc1[N+](=O)[O-]` reads -2.5%; that for `COc1ccc(CCNC(=O)Cc2ccc(C)cc2)cc1OC`, 0.685%.
Consider `Cc1cc(NC(=O)[C@H](C)NC(=O)c2ccco2)ccc1Br`, for which the max response was -2.49%.
The result for `O=[N+]([O-])c1ccc(N2CCN(c3ccc(F)cc3)CC2)cn1` reads -1.96%.
In the case of `CC(C)(C)OC(=O)N1CCC(C(=O)NNC(=O)c2ccc(Cl)cc2Cl)CC1` it was 1.42%; in that of `Cc1ccccc1C(=O)N1CCC(C(=O)Oc2ccc(C#N)cc2)CC1`, -2.38%.
In the case of `Cc1ccc(N2CCN(c3ccc([N+](=O)[O-])cn3)CC2)c(C)c1` it was -4.64%; in that of `O=C(Cn1cc(/C=N/NC(=O)c2cccc(C(F)(F)F)c2)c2ccccc21)Nc1ccc(F)cc1`, 2.04%; in that of `Cc1ccc(-c2csc(-c3cc(C)on3)n2)cc1`, 17% (active).
Turning to `CCOc1ccccc1/C=N/NC(=O)CNC(=O)COc1ccccc1`, the max response was 8.7%.
In the case of `CN(C)Cc1c(C#N)c2ccccc2n1C` it was -3.13%; in that of `CC(=NCC1CCCO1)c1c(O)n(-c2ccccc2)c(=O)[nH]c1=O` (stereo not given), 4.02%.
The result for `O=C(N/N=C/c1ccccn1)c1cccnc1` reads 17.5% (active).
The result for `CCc1ccc(NC(=O)N2CCc3ccccc3C2)cc1` reads 49.7% (active); that for `C/C(=N\NC(=O)Cc1ccc(F)cc1)c1ccc(F)cc1`, -1.95%.
As for `O=C(COC(=O)Cn1cnc2ccccc21)Nc1cccc2c1C(=O)c1ccccc1C2=O`, the max response is -4.76%.
In the case of `O=c1c(-c2ccc(Cl)cc2)[n+]([O-])c2ccccc2n1OCc1nc2ccccc2[nH]1` it was 24.8% (active).
Consider `CSc1ccccc1NC(=O)Cc1ccc(Br)cc1`, for which the max response is -3.62%.
`COc1cc(/C=C/C(=O)O)cc(S(=O)(=O)Nc2ccccc2C(=O)NCCc2ccccc2)c1OC`: the max response is 41.8% (active).
The result for `Cn1nccc1/C=N\NC(=O)c1ccc(Cl)cc1` reads 14.7% (active).
In the case of `FC(F)(F)C1CCCN(c2nsc3ccccc23)C1` (stereo not given) it was -4.78%; in that of `CC(=O)N1CC[n+]2c(-c3ccc([N+](=O)[O-])cc3)csc21`, 6.33%.
In the case of `Cc1onc(-c2ccccc2Cl)c1C(=O)NCCn1ccc2ccccc21` it was -2.37%.
Consider `O=C1c2ccccc2C(=O)N1CCOc1ccc(F)cc1`, for which the max response is 34.9% (active).
On to `C/C(=N\NC(=O)C(N)=O)c1ccc2c(c1)OCCO2`, for which the max response was 15.2%.
The result for `CCOc1ccc(-c2noc(CCC(=O)NC3CCCC3)n2)cc1OC` reads -5.32%; that for `COc1ccc(C(=O)CCc2ccccc2O)c(OC)c1`, 32.7% (active).
